Consider 12 sequences from PMC7862700, “An all-to-all approach to the identification of sequence-specific readers for epigenetic DNA modifications on cytosine”.

Holding throughout (assay): DAPPL (digital affinity profiling via proximity ligation, sequencing); 10 mM Tris-HCl pH 7.5, 50 mM NaCl, 1 mM DTT, 4% glycerol, room temperature, 30 min; GST-TFs on glutathione beads, 16-mer random dsDNA library, 0.1% formaldehyde crosslink after washing; high values mean tight binding
Experiment [1] has as its target T1, ELK3 (Homo sapiens, UniProt P41970 1-407).
T1 sequence: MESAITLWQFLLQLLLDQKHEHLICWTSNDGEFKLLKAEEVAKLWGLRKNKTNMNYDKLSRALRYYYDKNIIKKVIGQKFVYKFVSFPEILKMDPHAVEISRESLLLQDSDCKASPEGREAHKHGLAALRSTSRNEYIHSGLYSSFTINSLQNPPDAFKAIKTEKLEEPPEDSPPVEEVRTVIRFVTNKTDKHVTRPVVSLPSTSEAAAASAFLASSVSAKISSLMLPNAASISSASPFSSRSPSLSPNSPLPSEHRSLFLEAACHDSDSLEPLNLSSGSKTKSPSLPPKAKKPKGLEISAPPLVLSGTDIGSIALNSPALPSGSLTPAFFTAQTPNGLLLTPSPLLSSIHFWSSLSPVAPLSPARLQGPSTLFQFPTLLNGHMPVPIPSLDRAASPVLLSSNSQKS
As to conditions: protein: recombinant; tags: N-terminal GST; dsDNA, one strand shown. An outline of the steps: (§1)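 Yeast served to express human transcription factors as GST fusions, which were then captured on glutathione beads and labelled with DNA barcodes. Pooled with a tag-only sample, they were incubated with 200 nmole of a 16-mer random double-stranded DNA library for 30 min at room temperature in Tris/NaCl/DTT/glycerol buffer, washed, crosslinked with 0.1% formaldehyde, ligated by proximity, amplified by PCR and sequenced. Dividing each hexamer's read frequency for a factor by its frequency for the tag-only sample gives the binding signal.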

In experiment [2] the target is HSF1 (Homo sapiens, UniProt Q00613 1-529). As to conditions: protein: recombinant; tags: N-terminal GST; chain copies: 3; dsDNA, one strand shown. Summed up:
as §1

The target in experiment [3] is T2, SPIC (Homo sapiens, UniProt Q8N5J4 1-248).
T2 sequence: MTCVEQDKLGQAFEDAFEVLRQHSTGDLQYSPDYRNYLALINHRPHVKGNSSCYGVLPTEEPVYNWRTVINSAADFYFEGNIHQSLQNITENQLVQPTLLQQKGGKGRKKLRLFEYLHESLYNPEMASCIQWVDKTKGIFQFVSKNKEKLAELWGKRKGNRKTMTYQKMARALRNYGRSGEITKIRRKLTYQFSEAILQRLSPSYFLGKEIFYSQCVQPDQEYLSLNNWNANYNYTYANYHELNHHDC
As to conditions: protein: recombinant; tags: N-terminal GST; dsDNA, one strand shown. An outline of the steps: as §1

Experiment [4] has as its target T3, SPDEF (Homo sapiens, UniProt O95238 1-335).
T3 sequence: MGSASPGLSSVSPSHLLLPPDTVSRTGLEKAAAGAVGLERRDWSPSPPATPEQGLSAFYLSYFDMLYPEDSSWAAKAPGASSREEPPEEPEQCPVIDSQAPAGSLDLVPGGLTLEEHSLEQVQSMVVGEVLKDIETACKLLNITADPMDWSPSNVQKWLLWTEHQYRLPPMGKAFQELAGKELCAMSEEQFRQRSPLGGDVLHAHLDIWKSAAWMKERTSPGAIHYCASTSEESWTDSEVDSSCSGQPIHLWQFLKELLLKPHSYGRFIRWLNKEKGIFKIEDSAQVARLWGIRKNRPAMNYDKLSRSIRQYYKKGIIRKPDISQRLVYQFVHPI
As to conditions: protein: recombinant; tags: N-terminal GST; dsDNA, one strand shown. An outline of the steps:
as §1

Experiment [5] has as its target T4, ELF5 (Homo sapiens, UniProt Q9UKW6-2 1-255).
T4 sequence: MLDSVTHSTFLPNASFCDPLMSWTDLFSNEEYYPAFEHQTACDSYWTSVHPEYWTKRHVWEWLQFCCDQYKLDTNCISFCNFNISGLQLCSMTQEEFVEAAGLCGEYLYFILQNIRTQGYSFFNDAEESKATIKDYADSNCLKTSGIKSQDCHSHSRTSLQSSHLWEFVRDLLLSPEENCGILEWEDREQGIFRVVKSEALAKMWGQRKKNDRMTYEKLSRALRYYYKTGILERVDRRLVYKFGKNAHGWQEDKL
As to conditions: protein: recombinant; tags: N-terminal GST; dsDNA, one strand shown. Summed up:
as §1

In experiment [6] the target is T5, FLI1 (Homo sapiens, UniProt Q01543 1-452).
T5 sequence: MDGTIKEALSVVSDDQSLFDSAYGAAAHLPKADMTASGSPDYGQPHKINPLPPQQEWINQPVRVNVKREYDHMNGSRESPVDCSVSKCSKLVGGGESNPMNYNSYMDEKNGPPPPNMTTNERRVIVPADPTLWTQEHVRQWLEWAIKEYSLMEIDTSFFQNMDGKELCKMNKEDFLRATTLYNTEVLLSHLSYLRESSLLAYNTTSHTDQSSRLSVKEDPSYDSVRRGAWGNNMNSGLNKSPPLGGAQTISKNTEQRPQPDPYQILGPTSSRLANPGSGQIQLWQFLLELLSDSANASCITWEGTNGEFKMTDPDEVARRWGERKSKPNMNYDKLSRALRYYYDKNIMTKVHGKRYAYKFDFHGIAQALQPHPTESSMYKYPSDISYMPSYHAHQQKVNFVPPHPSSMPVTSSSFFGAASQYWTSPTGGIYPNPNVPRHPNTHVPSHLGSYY
As to conditions: protein: recombinant; tags: N-terminal GST; dsDNA, one strand shown. Summed up:
as §1

The target in experiment [7] is CRX (Homo sapiens, UniProt O43186 1-299). As to conditions: protein: recombinant; tags: N-terminal GST; dsDNA, one strand shown. An outline of the steps:
as §1

Sequence of HSF1 (Q00613 whole entry): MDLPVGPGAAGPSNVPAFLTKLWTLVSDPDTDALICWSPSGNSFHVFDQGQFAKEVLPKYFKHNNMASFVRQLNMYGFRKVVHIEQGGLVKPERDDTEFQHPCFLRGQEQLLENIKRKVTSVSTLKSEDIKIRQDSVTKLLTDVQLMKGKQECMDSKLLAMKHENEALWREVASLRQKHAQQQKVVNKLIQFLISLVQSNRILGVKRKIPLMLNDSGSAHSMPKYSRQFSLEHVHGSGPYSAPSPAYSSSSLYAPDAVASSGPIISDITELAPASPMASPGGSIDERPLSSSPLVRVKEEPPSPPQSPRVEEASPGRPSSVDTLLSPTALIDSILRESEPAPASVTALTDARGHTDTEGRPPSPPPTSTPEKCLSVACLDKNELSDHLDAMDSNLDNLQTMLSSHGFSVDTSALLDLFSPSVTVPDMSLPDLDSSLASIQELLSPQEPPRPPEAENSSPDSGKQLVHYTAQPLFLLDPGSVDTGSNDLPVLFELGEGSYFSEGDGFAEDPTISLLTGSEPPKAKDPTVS
Sequence of CRX (O43186 whole entry): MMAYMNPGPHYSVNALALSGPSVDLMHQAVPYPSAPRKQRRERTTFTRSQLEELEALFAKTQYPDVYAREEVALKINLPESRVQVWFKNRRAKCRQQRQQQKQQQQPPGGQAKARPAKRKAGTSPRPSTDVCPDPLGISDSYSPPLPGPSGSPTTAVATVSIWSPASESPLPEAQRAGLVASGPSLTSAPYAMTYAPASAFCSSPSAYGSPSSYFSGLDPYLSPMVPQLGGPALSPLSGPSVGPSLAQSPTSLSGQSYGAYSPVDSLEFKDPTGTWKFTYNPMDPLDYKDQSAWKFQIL

With TGGGAA, the binding signal was 1 fold enrichment (6-mer frequency, TF over GST control) in experiment [1]; 1.05 fold enrichment (6-mer frequency, TF over GST control) in experiment [2]; 1.03 fold enrichment (6-mer frequency, TF over GST control) in experiment [3]; 1.01 fold enrichment (6-mer frequency, TF over GST control) in experiment [4]; 1.15 fold enrichment (6-mer frequency, TF over GST control) in experiment [5].

For the sequence AGGATG, the binding signal is 1.07 fold enrichment (6-mer frequency, TF over GST control) in experiment [6]; 1.51 fold enrichment (6-mer frequency, TF over GST control) in experiment [4]; 1.23 fold enrichment (6-mer frequency, TF over GST control) in experiment [5].

As to AAGATC, the binding signal in experiment [1] was 1.02 fold enrichment (6-mer frequency, TF over GST control); in experiment [2], 1.35 fold enrichment (6-mer frequency, TF over GST control); in experiment [3], 1.19 fold enrichment (6-mer frequency, TF over GST control); in experiment [7], 1.37 fold enrichment (6-mer frequency, TF over GST control); in experiment [4], 1.27 fold enrichment (6-mer frequency, TF over GST control); in experiment [5], 1 fold enrichment (6-mer frequency, TF over GST control).

On to GACTTA, for which the binding signal is 1.34 fold enrichment (6-mer frequency, TF over GST control) in experiment [2]; 1.08 fold enrichment (6-mer frequency, TF over GST control) in experiment [3]; 1.93 fold enrichment (6-mer frequency, TF over GST control) in experiment [7].

With AGAAAA, the binding signal was 1 fold enrichment (6-mer frequency, TF over GST control) in experiment [1]; 2.39 fold enrichment (6-mer frequency, TF over GST control) in experiment [2]; 1.04 fold enrichment (6-mer frequency, TF over GST control) in experiment [3]; 1.27 fold enrichment (6-mer frequency, TF over GST control) in experiment [7]; 1.02 fold enrichment (6-mer frequency, TF over GST control) in experiment [5].

Regarding TCACGG, the binding signal in experiment [6] is 1.06 fold enrichment (6-mer frequency, TF over GST control); in experiment [1], 1 fold enrichment (6-mer frequency, TF over GST control); in experiment [4], 1.1 fold enrichment (6-mer frequency, TF over GST control); in experiment [5], 1.13 fold enrichment (6-mer frequency, TF over GST control).

Regarding AGCAAA, the binding signal was 1.04 fold enrichment (6-mer frequency, TF over GST control) in experiment [1]; 1.18 fold enrichment (6-mer frequency, TF over GST control) in experiment [2]; 1.05 fold enrichment (6-mer frequency, TF over GST control) in experiment [7]; 1 fold enrichment (6-mer frequency, TF over GST control) in experiment [5].

For CATTAA, the binding signal was 1.36 fold enrichment (6-mer frequency, TF over GST control) in experiment [2]; 1.08 fold enrichment (6-mer frequency, TF over GST control) in experiment [3]; 1.92 fold enrichment (6-mer frequency, TF over GST control) in experiment [7]; 1.01 fold enrichment (6-mer frequency, TF over GST control) in experiment [4].

GAGCTT: the binding signal in experiment [1] was 1.02 fold enrichment (6-mer frequency, TF over GST control); in experiment [2] it was 1.2 fold enrichment (6-mer frequency, TF over GST control); in experiment [3] it was 1.09 fold enrichment (6-mer frequency, TF over GST control); in experiment [7] it was 1.43 fold enrichment (6-mer frequency, TF over GST control).

GGTAAA: the binding signal in experiment [1] was 1.04 fold enrichment (6-mer frequency, TF over GST control); in experiment [2] it was 1.04 fold enrichment (6-mer frequency, TF over GST control); in experiment [7] it was 1.07 fold enrichment (6-mer frequency, TF over GST control); in experiment [4], 1.02 fold enrichment (6-mer frequency, TF over GST control); in experiment [5], 1.1 fold enrichment (6-mer frequency, TF over GST control).

For the sequence TGACGG, the binding signal in experiment [6] was 1.01 fold enrichment (6-mer frequency, TF over GST control); in experiment [4] it was 1.06 fold enrichment (6-mer frequency, TF over GST control); in experiment [5] it was 1.06 fold enrichment (6-mer frequency, TF over GST control).

As to TAGGGC, the binding signal in experiment [2] was 1.05 fold enrichment (6-mer frequency, TF over GST control); in experiment [3], 1.11 fold enrichment (6-mer frequency, TF over GST control); in experiment [7], 1.22 fold enrichment (6-mer frequency, TF over GST control); in experiment [4] it was 1.01 fold enrichment (6-mer frequency, TF over GST control); in experiment [5], 1.03 fold enrichment (6-mer frequency, TF over GST control).
